Assay outcomes: PubChem BioAssay, Broad Institute
esBAF inh – Bmi1 luciferase reporter increase in mESCs, primary screen, esBAF inhibitor project, mouse ES cells, Bmi1 luciferase knock-in, single point. 24 h; 100% = twice the neutral-well signal. reporter increase, % at 12.5 µM. 350,000 tested, 2% active; in the data active means activation above about 40%;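 further: a rise in the Bmi1 reporter signal indicates esBAF inhibition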
HSF1 inh – HSF1 inhibitors in luciferase reporter cells, primary screen, cell-based, NIH3T3, luminescence. NIH3T3-HGL HSE-luciferase, MG132-induced, luminescence 8 h; hits give low values. 300,000 tested, 0.77% active. activity change, negative = inhibition, % at 7.5 µM (by protocol);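 active means more than half of replicate wells show activity change below -50%, luminescence cut by over half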;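 further: luciferase reports HSF-1 transcriptional activity via heat shock element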
Vif imaging – HIV Vif self-association inhibitors, primary screen, imaging, HEK293T, single point; 340,000 tested, 0.35% active; AID 602346, 2012; HEK293T cells, Vif self-association by quenched fluorescence, 24 h; inhibition, % at 7.49 µM; in the data active means inhibition above about 50%, passing the limit was not always enough
HSF-1 act – HSF-1 activators, primary screen, NIH3T3-HGL cells, MG132 stress, luminescence, single point; NIH3T3-HGL HSF-1 luciferase reporter, 8 h; 100% = twice DMSO control signal; activation, % at 9 µM; 300,000 tested, 1.7% active; AID 504408, 2011;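 active means mean replicate activation of at least 50% with a set share of replicates each reaching 50%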
A number is an active result. This is a sample that favours compounds with a hit; in the whole collection about 3.4% have one here.

Screening CC1(Cc2cc(Cl)ccc2C(F)(F)F)C(=O)Nc2ccc(S(=O)(=O)NC3CCCCC3)cc21 (centres undefined) returned esBAF inh inactive and Vif imaging 70.
For O=C(Nc1ccc2c(c1)OCO2)N[C@@H]1C=C[C@H](CC(=O)N2CCN(c3ccccc3)CC2)O[C@H]1CO the results were esBAF inh inactive.
CC(=O)O/N=C(\N)c1ccc(-c2csnn2)cc1 was read as esBAF inh 54, HSF1 inh inactive, Vif imaging inactive and HSF-1 act inactive.
`COc1ccc(NC(=O)Nc2ccc3c(c2)C(=O)N([C@@H](C)CO)C[C@@H](C)[C@H](CN(C)S(=O)(=O)c2cn(C)cn2)OCCCC[C@H](C)O3)cc1` gave esBAF inh inactive.
`O=C1c2ccccc2C(=O)N1CCc1csc(-c2cccc(F)c2)n1` gave esBAF inh inactive, HSF1 inh inactive, Vif imaging inactive and HSF-1 act 82.7.
Screening COc1ccc(CCNC(=O)c2coc3ccccc3c2=O)cc1OC returned esBAF inh inactive, HSF1 inh inactive, Vif imaging inactive and HSF-1 act inconclusive.
For COc1cccc(-c2nnc(-c3ccc(C(F)(F)F)cc3)o2)c1OC the results were esBAF inh 53.2, HSF1 inh inactive, Vif imaging inactive and HSF-1 act inactive.
For COc1ccc(S(=O)(=O)N(C)C[C@@H]2Oc3ccc(NS(=O)(=O)c4cn(C)cn4)cc3CC(=O)N([C@@H](C)CO)C[C@H]2C)cc1 the results were esBAF inh inactive.
COc1ccc(S(=O)(=O)NCc2ccc3c(c2)OCO3)cc1OC was read as esBAF inh inactive, HSF1 inh inactive, Vif imaging 113.7 and HSF-1 act inactive.
For COc1ccc2[nH]c(C)c(CCNc3ccc(C(F)(F)F)cc3[N+](=O)[O-])c2c1 the results were HSF1 inh inactive, Vif imaging inactive and HSF-1 act 61.
For Cn1cnc(S(=O)(=O)N2CC[C@@H]3[C@@H](CO)Nc4ccc(-c5ccccc5)cc4[C@@H]32)c1 the results were esBAF inh inactive.
c1cn(CCCNc2ncnc3nc[nH]c23)cn1 was read as esBAF inh inactive, HSF1 inh inactive, Vif imaging inactive and HSF-1 act inactive.
Screening COc1ccc(C(=O)Nn2c(SCC(=O)c3ccc(Cl)cc3)nc3ccccc3c2=O)cc1 returned esBAF inh inactive, HSF1 inh -71, Vif imaging inactive and HSF-1 act inactive.
Screening Cc1noc(C)c1C(=O)N1CCC(Cc2ccccc2)CC1 returned esBAF inh inactive, HSF1 inh inactive, Vif imaging inactive and HSF-1 act inactive.
Screening CCN(CC(=O)Nc1ccccc1OC)C(=O)c1cccc(-n2cccc2)c1 returned esBAF inh inactive, HSF1 inh inactive, Vif imaging inactive and HSF-1 act inactive.
For Cc1cc(NC(=O)CSc2nc3ccccc3c(=O)n2CCCC(=O)NCc2ccco2)n[nH]1 the results were esBAF inh inactive, HSF1 inh inactive, Vif imaging 51 and HSF-1 act inactive.
CC(=O)c1c(C)[nH]c(C(=O)OCc2cccc(Cl)c2)c1C was read as esBAF inh 46, HSF1 inh inactive, Vif imaging inactive and HSF-1 act inactive.
For CCOc1cccc(C(=O)Nc2cccc(-c3nnc(-c4ccccc4)o3)c2)c1 the results were esBAF inh 42.8, HSF1 inh inactive, Vif imaging inactive and HSF-1 act inactive.
`O=C(N/N=C/c1ccc(C(F)(F)F)cc1)c1ccc(O)cc1` gave esBAF inh inactive, HSF1 inh inactive, Vif imaging inactive and HSF-1 act inactive.
`C[C@@H]1CN([C@@H](C)CO)C(=O)CCCn2cc(nn2)CO[C@@H]1CN(C)Cc1cccc(C(=O)O)c1` gave esBAF inh inactive.
Screening O=[N+]([O-])c1ccc(N=Cc2sc3ccccc3c2O)cc1 returned esBAF inh inactive, HSF1 inh -84, Vif imaging inactive and HSF-1 act inactive.
Screening CCn1c(SCc2cccc(C)c2)nnc1-c1ccccc1 returned esBAF inh inactive, HSF1 inh inactive, Vif imaging inactive and HSF-1 act inactive.
`N#C/C(=C\C=C\c1ccccc1[N+](=O)[O-])c1nc(-c2ccc3c(c2)OCO3)cs1` gave esBAF inh inactive, HSF1 inh inactive, Vif imaging inactive and HSF-1 act inactive.
Screening O=C(NCc1ccc(Cl)cc1)c1ccc(-c2ccccc2C(F)(F)F)o1 returned esBAF inh inactive, HSF1 inh inactive, Vif imaging inactive and HSF-1 act inactive.
`O=C(/C=C/Nc1ccc([N+](=O)[O-])cc1Br)c1cccc2ccccc12` gave HSF1 inh inactive, Vif imaging inactive and HSF-1 act 51.3.
O=C(NCc1ccccc1)C1=C[C@@H](c2ccc3c(c2)OCO3)C[C@@H](OCCCCO)O1 was read as esBAF inh inactive, HSF1 inh inactive, Vif imaging inactive and HSF-1 act inactive.
Screening CCOC(=O)c1cnc2ccc(C(=O)OC)cc2c1NCCN1CCOCC1 returned HSF1 inh inactive, Vif imaging inactive and HSF-1 act inactive.
`O=C(C[C@@H]1C[C@H]2c3cc(NC(=O)Nc4ccc(C(F)(F)F)cc4)ccc3O[C@H]2[C@H](CO)O1)NCc1cc(F)ccc1F` gave esBAF inh inactive.
`C[C@@H]1CN([C@@H](C)CO)C(=O)c2cc(/C=C/c3ccccc3)cnc2O[C@@H]1CN(C)C` gave esBAF inh inactive.
N#C/C(=C\c1ccccc1[N+](=O)[O-])c1nc(C2CC2)cs1 was read as HSF1 inh inactive, Vif imaging inactive and HSF-1 act 51.
`COCC(=O)N1C[C@H](C)[C@@H](OC)CN(C)C(=O)c2ccc(NC(=O)NC(C)C)cc2OC[C@H]1C` gave esBAF inh inactive.
For NNC(=O)c1oc2nc(-c3ccccc3)cc(-c3ccccc3)c2c1N the results were esBAF inh inactive, HSF1 inh inactive, Vif imaging 71.4 and HSF-1 act inactive.
For CCc1ccccc1NS(=O)(=O)c1cc2c3c(c1)CCN3C(=O)CC2 the results were esBAF inh inactive, HSF1 inh inactive, Vif imaging inactive and HSF-1 act 62.
For Cc1cc(OCC(F)(F)C(F)(F)C(F)(F)C(F)F)nc(N)n1 the results were esBAF inh 50, HSF1 inh inactive, Vif imaging inactive and HSF-1 act inactive.
Screening Cc1c(C(=O)Nc2cnccn2)oc2ccccc12 returned esBAF inh 61.2, HSF1 inh inactive, Vif imaging inactive and HSF-1 act inactive.
Screening C[C@@H]1CN([C@H](C)CO)C(=O)c2cc(-c3cccc(C#N)c3)cnc2O[C@H]1CN(C)C(=O)C1CC1 returned esBAF inh inactive.
Screening CCOc1ccc(CCNC(=O)c2nn(C)c3c2CS(=O)(=O)c2ccccc2-3)cc1OCC returned esBAF inh inactive, HSF1 inh inactive, Vif imaging inactive and HSF-1 act inactive.
Screening COc1ccc(-c2nnc(SCc3ccccc3F)o2)cc1 returned HSF1 inh inactive and HSF-1 act 53.7.
